PubChem BioAssay (NCI)
This is part of a sample that, as a whole, favours compounds with a hit. Of some 83,000 tested, about 20% had one in any assay.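 The test compound was applied at a single concentration to cells in 96-well plates for 48 hours, and percent growth was recorded.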 Calls of active or inactive are those of the source. How the source made its calls: active means growth percent below 10; inactive means the rest.

Tested on: OVCAR-5 ovarian
Test: NCI-60 one-dose screen, 48 h (100 = growth as untreated, 0 = no growth, -100 = all killed)
Conditions: 10 µM unless noted

SMILES	growth
COc1cc2c3c(c4c5ccccc5[nH]c4c2c(OC)c1OC)C(=O)N(O)C3=O	112% (inactive)
Cc1cc2nc3c4cc(O)ccc4n(CCN(C)C)c3nc2cc1C	-11.6% (active)
Cc1csc(Nc2nc(-c3ccc(Cl)cc3)nc(C(Cl)(Cl)Cl)n2)n1	99% (inactive)
Cc1cc(C)nc(NC(N)=NCCc2ccccc2)n1	72% (inactive)
COc1cc(-c2c(C#N)c(-c3cccs3)nc3c2c(-c2ccccc2)nn3-c2ccccc2)ccc1O	95.4% (inactive)
CN1CCN(c2ccc3nc(-c4[nH]ncc4Nc4ncnc5c4OCCCN5)[nH]c3c2)CC1	-61.4% (active)
COC(=O)[C@]12CC[C@@H](C)[C@H](C)[C@@H]1C1=CC[C@@H]3[C@@]4(C)C[C@@H](O)[C@H](O)[C@@](C)(CO)C4=CC[C@@]3(C)[C@]1(C)CC2	-66% (active)
O=C(NO)c1ccc(Cn2c(=O)n(-c3ccccc3)c(=O)c3ccccc32)cc1	62.2% (inactive)
COC(=O)[C@]12CC[C@@H](C)[C@H](C)[C@@H]1C1=CC(=O)[C@@H]3[C@@]4(C)C[C@@H](O)[C@H](O)[C@@]5(C)COC(=C45)C[C@@]3(C)[C@]1(C)CC2	95.9% (inactive)
CN(C)CCCCC(C(=O)CBr)(c1ccccc1)c1ccccc1	45.2% (inactive)
Clc1ccc2c(NCCNc3nc(-c4ccccc4)cc(-c4ccccc4)n3)ccnc2c1	-79.7% (active)
Oc1ccc(Nc2ccccc2)cc1	123% (inactive)
CCCCCCCCNc1cccc2c1C(=O)c1ccccc1C2=O	105% (inactive)
C=C1C(=O)O[C@H]2[C@H]1CC/C(Cn1cc(-c3ccc(OC)cc3)nn1)=C\CC[C@@]1(C)O[C@@H]21	17.2% (inactive)
O=c1[nH]c2c3ccncc3cc(-c3cccc(Cl)c3)c2c2cnccc12	67.9% (inactive)
COc1ccc(/C=C/C(=O)NCC(C)O)cc1 (stereo not drawn)	89.2% (inactive)
Cn1cc(-c2csc(-c3c[nH]c4ccc(F)cc34)n2)c2cccnc21	78.4% (inactive)
COc1cc(/C=C/c2cc(/C=C/c3ccc(O)c(OC)c3)n(-c3ccc(Cl)cc3)c(=O)n2)ccc1O	103% (inactive)
COc1cc(/C=C2\C(=O)N(CC(O)COc3cc(O)c4c(=O)cc(-c5ccccc5)oc4c3)c3ccccc32)cc(OC)c1O (stereo not drawn)	113% (inactive)
COc1ccc2c(c1)c(-c1nc(-c3c[nH]c4ncccc34)cs1)cn2CCN	88.6% (inactive)
C=C(C)[C@@H]1CC[C@]2(C(=O)N3CCCNCC3)CC[C@]3(C)[C@H](CC[C@@H]4[C@@]5(C)CCC(=O)C(C)(C)[C@@H]5CC[C@]43C)[C@@H]12	106% (inactive)
CC1c2ccccc2N(S(=O)(=O)c2ccccc2)C1C (stereo not drawn)	108% (inactive)
Nc1ccc(Cl)cn1	101% (inactive)
CCc1nnc(NC(=O)c2ccoc2COc2ccccc2)s1	84.7% (inactive)
Nc1c2c(nc3ccc(Br)cc13)CC(c1ccccc1)CC2=O (stereo not drawn)	49.2% (inactive)
CC(C)(C)n1cc(-c2ccnc(NCCCNS(=O)(=O)c3ccc(Cl)cc3)c2)c(-c2cccc(F)c2)n1	77.2% (inactive)
COc1cc(/C=N/NC(=S)NNC(=S)NC2CCCCC2)cc(OC)c1OC	106% (inactive)
COc1ccc2[nH]c(-c3ccc(Cl)cc3)cc(=O)c2c1	97.7% (inactive)
